# From PubChem BioAssay AID1035470 (Broad Institute, 2014)
# The campaign covered roughly 1,800 compounds. Fewer than 10 were called active. Not shown: some 16% with an inconclusive outcome. Only a sample is shown. Results with a measured potency or affinity are listed apart. A number with no mark means an inactive call.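 How the source made its calls: active means compound lowering the normal-ribosome reporter at least twice as much as the humanized-ribosome reporter, growth loss under a set limit; inconclusive means no clear call, values can overlap the other calls; inactive means the rest.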
# Test: growth inhibition of wild-type GFP E. coli versus G2058-humanized strain, dose response, G2058 mutant RFP vs wild-type GFP, cherry-pick, two tests (AID 1035470)
# Settings: E. coli WT-GFP vs G2058-humanized RFP, fluorescence, 24 h; series mostly up to 50 µM; activity change, negative = inhibition: at the top concentration
row,SMILES,"activity change, negative = inhibition"
1,COC(=O)CNC(=O)COC(=O)c1ccc(Cl)nc1,26.5
2,CC(OC(=O)CCc1nc2ccccc2c(=O)[nH]1)C(=O)c1ccc(Br)cc1 (stereo not drawn),1.11
3,C(=C/c1nccc2c1[nH]c1ccccc12)/c1ccc2c(c1)OCO2,-9.87
4,O=C(Nc1cc(S(=O)(=O)N2CCOCC2)ccc1N1CCOCC1)c1ccc([N+](=O)[O-])s1,-15.8
5,Cc1cc(Br)cn2c(Cc3cccc(Cl)c3)c(-c3ccco3)nc12,-8.14
6,Cc1nc2ccccn2c1C(=O)Nc1ccc(Cl)cc1,5.9
7,COC(=O)c1ccc(CSc2nc3ccccc3s2)o1,-11
8,C[C@@H]1CCCCO[C@@H](CN(C)C(=O)CCCN(C)C)[C@H](C)CN([C@@H](C)CO)C(=O)c2cc(NC(=O)Nc3cccc4ccccc34)ccc2O1,31.3
9,Cc1nc(Nc2ccccc2)sc1C(=O)Nc1ccccc1,-26.5
10,Cn1c(=O)c2c(ncn2CC(O)CNc2ccc(F)cc2)n(C)c1=O (stereo not drawn),-11.4
11,CC1Cc2cc(S(=O)(=O)N3CCN(c4cccc(Cl)c4)CC3)ccc2N1C(=O)C1CC1 (stereo not drawn),-12.6
12,Nc1ccccc1C#CC(=O)c1ccccc1,-20.3
13,Cn1cc(CN2CCCC(C(=O)c3cccs3)C2)c(-c2cccc(Cl)c2)n1 (stereo not drawn),-5.45
14,CC(=O)N1c2c(cc(Br)cc2S(=O)(=O)N2CCCCC2)CC1C (stereo not drawn),-1.15
15,CC(OC(=O)COc1ccccc1)C(=O)NC1CCCC1 (stereo not drawn),-8.33
16,O=C(CCNC(=O)c1ccco1)Nc1cccc(Br)c1,-16.9
17,CC1(C)CC2CC(C)(CN2c2ncnc3ccccc23)C1 (stereo not drawn),-16.7
18,CS(=O)(=O)N(CC(=O)N1CCc2ccccc2C1)c1cccc(Br)c1,-13
19,O=S(=O)(NCc1cc(-c2ccccc2)no1)c1ccccc1Cl,-13.4
20,CC(=O)c1ccc(-c2cccc([C@H]3[C@@H]4C=CC[C@@H](C)[C@@H]4C(=O)N3Cc3ccccc3)c2)cc1,-7.13
21,O=C(NC1CCCCC1)C(c1cccc2ccccc12)n1c(=O)c(-c2ccco2)nc2ccccc21 (stereo not drawn),-10.3
22,CC(C)(C)CC(=O)NCCc1csc(-c2ccccc2)n1,1.87
23,Cc1cccc(NC(=O)CN(C)S(=O)(=O)c2cccs2)c1,-12.2
24,Cc1ccc2oc(C(=O)N(C)Cc3ccc(C)o3)c(C)c2c1,-5.54
25,O=C(NCc1cccnc1)C1CCN(S(=O)(=O)c2cc([N+](=O)[O-])ccc2Cl)CC1,-18.9
26,COc1ccc(CNC(=O)c2sc3nc4c(c(C(F)(F)F)c3c2N)CCC4)cc1OC,-15.1
27,CSc1ccccc1OCc1cc(C(=O)N(C)Cc2nonc2C)no1,-7.56
28,O=C1Nc2ccc(F)cc2C12Nc1ccccc1-c1nnc(SCc3ccccc3)nc1O2 (stereo not drawn),-11.2
